From PubChem
KCNQ2 enhance = potentiators of rat KCNQ2 potassium channel. CHO-K1 KCNQ2, FluxOR thallium flux fluorescence; hits give high values. O88943. 0.54% of 310,000 active. B-score at 10 µM;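 active = fluorescence ratio B-score at least 3 SD of library B-scores, with initial fluorescence B-score within 3 of them, cut at about 5.3 in these data; same plate scores as AID 2156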;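 note: B-score of peak minus minimum over baseline fluorescence ratio after K+ and Tl+ stimulus; positive B-score means potentiation of KCNQ2 with more thallium influx and brighter signal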
Target sequence (O88943 whole entry, looked up): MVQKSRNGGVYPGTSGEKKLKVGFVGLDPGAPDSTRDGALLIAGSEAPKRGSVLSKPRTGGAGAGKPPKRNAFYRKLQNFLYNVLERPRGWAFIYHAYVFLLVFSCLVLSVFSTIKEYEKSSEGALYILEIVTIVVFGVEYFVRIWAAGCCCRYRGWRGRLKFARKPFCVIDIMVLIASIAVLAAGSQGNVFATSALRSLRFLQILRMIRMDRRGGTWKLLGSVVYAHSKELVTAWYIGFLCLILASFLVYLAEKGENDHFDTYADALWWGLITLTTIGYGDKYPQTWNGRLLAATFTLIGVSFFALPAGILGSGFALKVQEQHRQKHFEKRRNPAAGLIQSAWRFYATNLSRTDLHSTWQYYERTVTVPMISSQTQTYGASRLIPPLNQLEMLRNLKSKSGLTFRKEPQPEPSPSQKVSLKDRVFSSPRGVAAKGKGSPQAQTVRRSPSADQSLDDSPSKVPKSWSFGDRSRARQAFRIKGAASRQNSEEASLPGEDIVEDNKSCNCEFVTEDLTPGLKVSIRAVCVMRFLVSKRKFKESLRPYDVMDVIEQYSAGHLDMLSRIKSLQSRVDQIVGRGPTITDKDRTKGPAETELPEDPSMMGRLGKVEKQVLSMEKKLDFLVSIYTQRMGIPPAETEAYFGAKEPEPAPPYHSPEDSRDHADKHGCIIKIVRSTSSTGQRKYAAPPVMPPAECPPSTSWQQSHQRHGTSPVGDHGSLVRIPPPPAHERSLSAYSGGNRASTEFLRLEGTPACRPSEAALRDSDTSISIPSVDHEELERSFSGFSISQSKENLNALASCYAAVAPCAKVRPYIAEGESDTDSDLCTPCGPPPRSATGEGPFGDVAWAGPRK
KCNQ2 block = KCNQ2 (rat) channel inhibition | 1.1% of 310,000 active | CHO-K1 KCNQ2, FluxOR thallium flux, 20 min; hits give low values | O88943 | B-score at 10 µM;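 active = fluorescence ratio B-score at most minus 3 library SDs, with starting brightness B-score within 2 library SDs, cut at about -5.5 in these data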
Of the large screens only hits and unclear results are named; the others gave an inactive call. Hits are enriched below; roughly 1.6% of the tested compounds scored in any of these assays.

Cc1ccc(CN2CCc3c(OCC(=O)Nc4cccc(C)c4C)cccc3C2=O)cc1	KCNQ2 block -7.17
CC(C)CNC(=O)c1c2c(nc3ccccc13)-c1ccccc1CC2	none (no result: KCNQ2 enhance)
COc1ccccc1N1CCN(C(=O)CSc2ncnc3scc(-c4ccccc4)c23)CC1	none (no result: KCNQ2 enhance)
COc1cccc(NC(=O)COC(=O)Cc2ccc(Cl)cc2)c1	none
O=C(Cc1cccc2ccccc12)Nc1ccc(O)cc1C(=O)O	none (no result: KCNQ2 enhance)
Cc1ccc(N(C(=O)Cc2cccs2)C(C(=O)NC2CCCCC2)c2ccccn2)cc1C (stereo not given)	KCNQ2 block -6.2
Fc1cccc(Cl)c1CSc1nnc(CNc2ccccc2)o1	none (no result: KCNQ2 enhance)
Cc1ccc(CS(=O)Cc2ccc(C(=O)NC3CCCCC3)o2)cc1 (stereo not given)	none
Cc1ccc(S(=O)(=O)N2c3ccccc3OCC2C(C)(C)C)cc1 (stereo not given)	none (no result: KCNQ2 enhance)
COc1ccc(/C=C/c2nc(-c3ccccc3O)n[nH]2)cc1OC	KCNQ2 enhance 10
CC1=NN(C(N)=S)C(=O)C1N=Nc1ccccc1Cl (stereo not given)	none (no result: KCNQ2 enhance)
COc1ccc(NC2CCCN(C(=O)CCC(=O)c3ccc(F)cc3)C2)cc1 (stereo not given)	none
COc1ccc(NC(=O)c2c(NC(=O)CNCc3ccco3)sc3c2CCC3)cc1	none (no result: KCNQ2 enhance)
Cc1nn(C)cc1S(=O)(=O)N1CCN(c2cccc(Cl)c2)CC1	none
O=C(O)Cn1c(=O)c2c3c(sc2n(Cc2ccccc2F)c1=O)CCCC3	KCNQ2 block -6.25
NC(=O)C1CCN(C(=O)CN(C2CCCCC2)S(=O)(=O)c2ccc(F)cc2)CC1	none
COc1cccc(/C=N/N2CCN(c3ccccc3OC)CC2)c1	KCNQ2 block -5.5
CCc1nnc2c(N(C)S(=O)(=O)c3ccc(C)cc3)nc3ccccc3n12	none
COC(=O)c1ccc(C(=O)OC)c(NC(=O)COC(=O)C2CCC(C(C)(C)C)CC2)c1 (stereo not given)	KCNQ2 block -5.9
CCC(C(=O)NC1CCCC1)n1nc(C)n2c(cc3occc32)c1=O (stereo not given)	none (no result: KCNQ2 enhance)
CCC1CCCCN1C(=O)c1ccc([N+](=O)[O-])o1 (stereo not given)	none (no result: KCNQ2 enhance)
O=C(O)c1[nH]c2ccccc2c1CC(=O)N1CCN(c2ccccc2)CC1	none (no result: KCNQ2 enhance)
CCc1cc2c(=O)[nH]c(N3CCCC3)nc2s1	none (no result: KCNQ2 enhance)
COc1ccc(C(=O)NC2CCN(Cc3c(F)cccc3Cl)CC2)cc1OC	none (no result: KCNQ2 enhance)
Cc1cc(NC(=O)COc2ccccc2C)ccc1NC(=O)c1cccs1	none (no result: KCNQ2 enhance)
COc1cc(/C=N/O)ccc1OCc1ccc(Cl)cc1	none (no result: KCNQ2 enhance)
COc1cc(OC)cc(C(=O)NCCCCNC(=O)c2cc(OC)cc(OC)c2)c1	none
Fc1ccccc1NC(=S)Nn1cnnc1	none (no result: KCNQ2 enhance)
O=C1NC2(CCCc3ccccc32)C(=O)N1Cc1nnc(-c2ccccc2Br)o1 (stereo not given)	none (no result: KCNQ2 enhance)
O=C(C(Cc1ccccc1)n1cccc1)N1CCN(c2cccc(Cl)c2)CC1 (stereo not given)	KCNQ2 block -5.8
O=C(Nc1ccc(F)cc1F)c1ccc(-n2cccn2)c([N+](=O)[O-])c1	none (no result: KCNQ2 enhance)
O=c1c2ccccc2[nH]c(=S)n1CCC1=CCCCC1	KCNQ2 enhance 8.45
O=C(CSc1nnc(CCc2ccccc2)n1-c1ccc(Cl)cc1)NCc1ccccc1	KCNQ2 block -7.4
O=C(COC(=O)CCSc1ccc(Cl)cc1)NCc1ccccc1Cl	none
COC(=O)c1c(NC(=O)CCc2ccc(C)o2)sc(C)c1C	KCNQ2 block -5.9
O=C(NCC(c1ccco1)N1CCc2ccccc2C1)c1ccc(Cl)c([N+](=O)[O-])c1 (stereo not given)	KCNQ2 block -5.8
CC(=O)Nc1ccc(S(=O)(=O)NC2CC(=O)N(c3ccc(C)c(C)c3)C2)cc1 (stereo not given)	none (no result: KCNQ2 enhance)
O=C(CCCc1c[nH]c2ccccc12)NCc1ccccc1F	none (no result: KCNQ2 enhance)
Cc1ccc(S(=O)(=O)CCC(=O)OCc2nc(N)nc(Nc3ccccc3C)n2)cc1	none
COc1ccc(NC(=S)N(CCCN2CCOCC2)Cc2ccco2)cc1	none (no result: KCNQ2 enhance)
O=C(NCC(c1ccco1)N1CCc2ccccc2C1)c1cccc(F)c1 (stereo not given)	KCNQ2 block -5.8
CC(C)c1ccc(NC2CCCN(C(=O)C3=NN(C)C(=O)CC3)C2)cc1 (stereo not given)	none (no result: KCNQ2 enhance)
CCCN(CCC)C(=O)Cn1c(=O)c2sccc2n2c(=S)sc(-c3ccccc3)c12	none (no result: KCNQ2 enhance)
CN(C1=C(NC(=O)c2ccc(Cl)cc2)C(=O)c2ccccc2C1=O)c1ccccc1	KCNQ2 block -6.3
O=C(CSc1nc2cc(Cl)ccc2s1)N1CCCc2ccccc21	KCNQ2 block -5.9
O=C(NC1CCCCC1)C(c1ccc(O)cc1)N(C(=O)c1cnccn1)c1cccc(F)c1 (stereo not given)	none (no result: KCNQ2 enhance)
COc1ccc(-c2nc(CN(CC3CCC(=O)N3)C(C)C)c(C)o2)c(C)c1C (stereo not given)	KCNQ2 block -6.7
Cc1cccnc1Nc1nc(-c2ccccc2)cs1	KCNQ2 block -7.8
O=C(CN(Cc1ccc(Br)cc1)S(=O)(=O)c1ccccc1)NCc1ccccn1	KCNQ2 block -6.5
CN1CCN(C2Cc3cc(F)ccc3Sc3ccc(Cl)cc32)CC1 (stereo not given)	none (no result: KCNQ2 enhance)
CN(CCc1ccccn1)C(=O)CCC1CCCN(C(=O)c2ccc3c(c2)OCCO3)C1 (stereo not given)	none (no result: KCNQ2 enhance)
O=C1c2cccc3cccc(c23)C(=O)N1CCN1CCN(CC(O)COCc2ccc(Cl)cc2)CC1 (stereo not given)	KCNQ2 block -5.7
O=C(Nc1cccc(Cl)c1)N(CCN1CCOCC1)Cc1cccc(Cl)c1	KCNQ2 block -7.33
Cc1cccc(OCC(=O)NC2CCCC2)c1	none
Cc1ccc(NC(=O)CN2C(=O)CSc3ccc(S(=O)(=O)N4CCCCC4)cc32)cc1	none (no result: KCNQ2 enhance)
CCOc1ccccc1NC(=O)c1nc(S(=O)(=O)Cc2ccccc2)ncc1Cl	none
O=C(CN1CCN(CC(=O)Nc2cccc(F)c2)CC1)Nc1ccc(-c2ccccc2)cc1	none (no result: KCNQ2 enhance)
COc1ccc(NC(=O)/C(Cl)=C(/Cl)S(=O)(=O)Cc2ccccc2)cn1	KCNQ2 enhance 5.5
O=C(NCC1CCCO1)c1cncc(Br)c1 (stereo not given)	none
O=C(COc1ccccc1)Nn1c(-c2ccccc2)nc2ccccc2c1=O	none
NS(=O)(=O)c1ccc(NCc2ccccc2OCc2ccccc2F)cc1	none
CCOc1ccc(NC(=O)CSc2nc(=O)n(CCN3CCOCC3)c3c2CCCC3)cc1	none
O=C(NCCCN1CCOCC1)c1ccccc1N1C(=O)[C@@H]2Cc3c([nH]c4ccccc34)C(c3ccc(F)cc3)N2C1=O (stereo not given in full)	KCNQ2 block -7.07
Cc1cccc(NC(=O)CNC(=O)CN2C(=O)NC3(CCCc4ccccc43)C2=O)c1C (stereo not given)	none
COc1ccc(NC(=S)N2CCN(C(=O)C3CCCO3)CC2)cc1 (stereo not given)	none (no result: KCNQ2 enhance)
O=C(O)c1cccc(N/N=C/c2cc(Br)cc(Br)c2O)c1	KCNQ2 enhance 5.83
Cc1ccccc1C(=O)Nc1ccnn1C1CCN(Cc2cnn(C(C)C)c2)CC1	none
CC1CCc2c(sc3ncnc(SCC(=O)Nc4ccc(C(=O)O)cc4)c23)C1 (stereo not given)	none
CCCCCc1c2c(cc(O)c1C(=O)O)OC(=O)c1c(cc(OC)cc1C(=O)CCCC)O2	KCNQ2 block -6.7
CCOC(=O)CNC(=O)CN1CCC(c2nc3ccccc3[nH]2)CC1	none (no result: KCNQ2 enhance)
